In PubChem BioAssay (EPA / NIEHS):
Some structures have more than one record in an assay (separate samples or runs), and their calls can disagree. Activity calls are given as the source filed them. How the source made its calls: active means hit-call score of the fitted dose curve at least 0.9, where 1 is the maximum; inactive means score below 0.9.

Legend:
[1] = APR_HepG2_MitoticArrest_72hr: Apredica 72-hour HepG2 Assay for Mitotic Arrest (AID 2282918); settings: high-content imaging, actives raise or lower the signal
Procedure, shortened: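 HepG2, 72 hr exposure, 0.39–200 uM in duplicate, 0.5% v/v DMSO final. Formaldehyde-fixed, Triton-permeabilized, anti-phospho-histone H3/FITC plus Hoechst. ArrayScan imaging at 20x; curves fit bidirectionally against DMSO baseline.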

[2] = APR_HepG2_MicrotubuleCSK_72hr: Apredica 72-hour HepG2 Assay for Microtubule CSK Stabilty (AID 2282919); settings: HepG2 microtubule cytoskeleton, high-content imaging, actives raise or lower the signal
Procedure, shortened: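 Ten-point dosing (0.39–200 uM, 0.5% DMSO) of HepG2 for 72 hr, with taxol as the cytoskeletal positive control. The cells were formaldehyde-fixed and then stained with alpha-tubulin/Cy5 and Hoechst. Imaging at 20x used a −2 um Z offset for tubulin.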

[3] = APR_HepG2_P-H2AX_24hr: Apredica 24-hour HepG2 Assay for H2AX Phosphorylation (AID 2282920); settings: high-content imaging, actives raise or lower the signal
Procedure, shortened: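 HCS fluorescence imaging of phospho-H2A.x immunostain (with Hoechst 33342 nuclear counterstain) in HepG2 after 24 hr compound exposure; 10 concentrations, 0.39–200 uM, duplicate wells, 0.5% v/v DMSO. Gain or loss of signal fitted relative to DMSO baseline.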

[4] = APR_HepG2_StressKinase_72hr: Apredica 72-hour HepG2 Assay for Stress Kinase (AID 2282921); settings: HepG2 stress kinase (phospho-c-Jun) imaging, actives raise or lower the signal
Procedure, shortened: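 After a 72 h compound treatment spanning 0.39 to 200 uM, formaldehyde-fixed cells are labelled for phosphorylated c-Jun and nuclei, imaged by automated fluorescence microscopy, and activity is fitted in both directions relative to DMSO controls.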

[5] = APR_HepG2_StressKinase_24hr: Apredica 24-hour HepG2 Assay for Stress Kinase (AID 2282922); settings: HepG2 stress kinase (phospho-c-Jun) imaging, actives raise or lower the signal
Procedure, shortened: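 After 24 hr compound treatment (up to 200 uM, final DMSO 0.5% v/v), HepG2 cells are fixed and multiplex-labeled; phospho-c-Jun intensity is captured by high-content fluorescence imaging and analyzed relative to DMSO.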

[6] = APR_HepG2_p53Act_72hr: Apredica 72-hour HepG2 Assay for p53 Activation (AID 2282923); settings: high-content imaging, actives raise or lower the signal;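 further: average cellular p53 protein immunofluorescence intensity in HepG2 cells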
Procedure, shortened: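 Imaging-based endpoint: after 72 hr compound exposure (up to 200 uM, 0.5% DMSO), fixed and permeabilized monolayers were labelled with anti-p53 antibody and imaged; signal change in either direction was fitted relative to DMSO controls.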

[7] = APR_HepG2_MitoMass_72hr: Apredica 72-hour HepG2 Assay for Mitochondrial Mass (AID 2282924); settings: high-content imaging, actives raise or lower the signal;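 further: MitoTracker Red CMXRos stain intensity per cell imaged as mitochondrial mass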
Procedure, shortened: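 Steps: treat HepG2 72 hr (0.39–200 uM, duplicate wells); load MitoTracker Red CMXRos, 250 nM, 30 min; fix with 3.7% formaldehyde, permeabilise with 0.5% Triton X-100; capture images, nuclei via Hoechst 33342; fit bidirectionally against DMSO.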

[8] = APR_HepG2_NuclearSize_72hr: Apredica 72-hour HepG2 Assay for Nuclear Size (AID 2282925); settings: high-content imaging, actives raise or lower the signal
Procedure, shortened: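 Compounds (0.39–200 uM, final DMSO 0.5%) were applied to HepG2 for 72 hr. Cells were then formaldehyde-fixed, permeabilized and labelled with Hoechst 33342. Nuclear diameter was quantified from six images per well.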

[9] = ATG_CRE_CIS: Attagene CIS-FACTORIAL HepG2 Assay for human cAMP Responsive Element (CRE) binding protein 3 (AID 2282926); settings: HepG2 CRE cis-reporter, Attagene multiplexed mRNA; actives raise or lower the signal
Procedure, shortened: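 Readout: fluorescently labelled reporter transcripts resolved by capillary electrophoresis after RT-PCR, taken 24 h post-dosing in transfected HepG2. Endogenous transcription factor activity drives each cis-element reporter; gain or loss of signal fitted relative to DMSO control.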

[10] = target: CCAAT/enhancer-binding protein beta (Homo sapiens) (UniProt P17676); experiment: ATG_C_EBP_CIS: Attagene CIS-FACTORIAL HepG2 Assay for human CCAAT/Enhancer Binding Protein (C/EBP) beta (AID 2282927); settings: HepG2 Attagene cis-factorial transcription factor reporter; actives raise or lower the signal
Procedure, shortened: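 Chemical-treated HepG2 cells (24 h) bearing cis-regulated reporter constructs were processed for total RNA, then reverse transcription, PCR amplification, fluorescent primer extension and fragment analysis; gain- and loss-of-signal were fitted against DMSO.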

[11] = ATG_CMV_CIS: Attagene CIS-FACTORIAL HepG2 Assay for human CMV (Internal Marker) (AID 2282928); settings: HepG2 CMV promoter reporter, transcription factor profiling; actives raise or lower the signal;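 further: endpoint acts as a background internal control marker rather than a target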
Procedure, shortened: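 Readout: fluorescent reporter cDNA fragments separated by capillary electrophoresis after RT-PCR and HpaI cut. Cells: HepG2 carrying transfected cis-promoter reporter constructs, dosed 24 h. Endpoint serves as background internal-marker control, fit bidirectionally versus DMSO.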

[12] = ATG_DR4_LXR_CIS: Attagene CIS-FACTORIAL HepG2 Assay for human Liver X Receptor (LXR), DR4 submotif (AID 2282929); settings: HepG2 Attagene DR4 cis-reporter, mRNA transcription; actives raise or lower the signal
Procedure, shortened: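 HepG2 cells transiently transfected with cis-promoter-driven multiplexed reporter units (DR4 element) were dosed for 24 h. Reporter mRNA was quantified by RT-PCR, fluorescent primer extension, HpaI digestion and capillary electrophoresis; bidirectional fitting versus DMSO baseline.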

[13] = target: Aryl hydrocarbon receptor (Homo sapiens) (UniProt P35869); experiment: ATG_Ahr_CIS: Attagene CIS-FACTORIAL HepG2 Assay for human Aryl Hydrocarbon Receptor (Ahr) (AID 2282930); settings: HepG2 AhR cis-factorial reporter transcription; actives raise or lower the signal
Procedure, shortened: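 Following 24 h of chemical dosing, transfected HepG2 liver cells with cis-driven reporter units were lysed for RNA; reporter mRNA was quantified via RT-PCR and capillary electrophoresis, and responses fitted bidirectionally from DMSO.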

[14] = ATG_AP_1_CIS: Attagene CIS-FACTORIAL HepG2 Assay for human Activator Protein 1 (AP-1) (AID 2282931); settings: HepG2 Attagene cis-factorial AP-1 reporter mRNA; actives raise or lower the signal
Procedure, shortened: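 HepG2 cells transiently transfected with cis-element-driven multiplex reporter units; 24 h compound exposure. Reporter mRNA quantified by RT-PCR, FAM-labelled fragments resolved by capillary electrophoresis; bidirectional fit versus DMSO baseline.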

[15] = ATG_AP_2_CIS: Attagene CIS-FACTORIAL HepG2 Assay for human Activator Protein 2 (AP-2) (AID 2282932); settings: HepG2 AP-2 cis-reporter, Attagene transcription factor profiling; actives raise or lower the signal
Procedure, shortened: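 Cells (HepG2) transfected with promoter-driven reporter constructs, treated 24 h. Total RNA reverse-transcribed, reporter cDNA PCR-amplified, FAM-labelled by primer extension, digested, resolved by capillary electrophoresis. Activity fitted both directions versus DMSO.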

[16] = ATG_BRE_CIS: Attagene CIS-FACTORIAL HepG2 Assay for human Bone Morphogenetic Protein (BMP) Response Element (BRE) (AID 2282933); settings: HepG2 BMP response element reporter, Attagene transcription factor profiling; actives raise or lower the signal
Procedure, shortened: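 Transient MRTU transfection of human HepG2 liver cells; 24 h compound treatment; total RNA isolated, reverse-transcribed, PCR-amplified, 6-FAM labelled, HpaI-cut, capillary electrophoresis. DMSO = negative control/baseline, bidirectional fit.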

[17] = target: Retinoic acid receptor alpha (Homo sapiens) (UniProt P10276); experiment: ATG_DR5_RAR_CIS: Attagene CIS-FACTORIAL HepG2 Assay for human Retinoic Acid Receptor Alpha (RARE), DR5 submotif (AID 2282934); settings: HepG2 Attagene cis-factorial RARE DR5 reporter, mRNA; actives raise or lower the signal;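 on AC50: reporter responds to endogenous RAR alpha beta and gamma in HepG2 not RARA alone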
Procedure, shortened: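 Transfected HepG2 reporter cells are exposed to chemicals for 24 h. Then RNA is extracted and the DR5 element reporter transcript is measured by RT-PCR and capillary electrophoresis, with bidirectional curve fitting relative to DMSO.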

[18] = target: Transcription factor E2F1 (Homo sapiens) (UniProt Q01094); experiment: ATG_E2F_CIS: Attagene CIS-FACTORIAL HepG2 Assay for human E2F Transcription Factor 1 (AID 2282935); settings: HepG2 Attagene cis-reporter, E2F reporter RNA transcripts; actives raise or lower the signal
Procedure, shortened: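 First, HepG2 cells were transfected with reporter transcription units. Next, they were dosed for 24 h. Then RNA was isolated, converted to cDNA, PCR-amplified, FAM-labeled, HpaI-digested and analyzed by capillary electrophoresis.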

[19] = APR_HepG2_MitoMembPot_72hr: Apredica 72-hour HepG2 Assay for Mitochondrial Membrane Potential (AID 2282917); settings: imaging, actives raise or lower the signal
Procedure, shortened: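 HepG2 cells exposed 72 h to compounds at 0.39–200 uM (0.5% v/v DMSO, duplicates); MitoTracker Red CMXRos 250 nM loaded 30 min before 3.7% formaldehyde fixation, imaged by HCS fluorescence. Bidirectional fit versus DMSO.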

Measured: AC50

Aryl hydrocarbon receptor (Homo sapiens), sequence (P35869 whole entry, looked up): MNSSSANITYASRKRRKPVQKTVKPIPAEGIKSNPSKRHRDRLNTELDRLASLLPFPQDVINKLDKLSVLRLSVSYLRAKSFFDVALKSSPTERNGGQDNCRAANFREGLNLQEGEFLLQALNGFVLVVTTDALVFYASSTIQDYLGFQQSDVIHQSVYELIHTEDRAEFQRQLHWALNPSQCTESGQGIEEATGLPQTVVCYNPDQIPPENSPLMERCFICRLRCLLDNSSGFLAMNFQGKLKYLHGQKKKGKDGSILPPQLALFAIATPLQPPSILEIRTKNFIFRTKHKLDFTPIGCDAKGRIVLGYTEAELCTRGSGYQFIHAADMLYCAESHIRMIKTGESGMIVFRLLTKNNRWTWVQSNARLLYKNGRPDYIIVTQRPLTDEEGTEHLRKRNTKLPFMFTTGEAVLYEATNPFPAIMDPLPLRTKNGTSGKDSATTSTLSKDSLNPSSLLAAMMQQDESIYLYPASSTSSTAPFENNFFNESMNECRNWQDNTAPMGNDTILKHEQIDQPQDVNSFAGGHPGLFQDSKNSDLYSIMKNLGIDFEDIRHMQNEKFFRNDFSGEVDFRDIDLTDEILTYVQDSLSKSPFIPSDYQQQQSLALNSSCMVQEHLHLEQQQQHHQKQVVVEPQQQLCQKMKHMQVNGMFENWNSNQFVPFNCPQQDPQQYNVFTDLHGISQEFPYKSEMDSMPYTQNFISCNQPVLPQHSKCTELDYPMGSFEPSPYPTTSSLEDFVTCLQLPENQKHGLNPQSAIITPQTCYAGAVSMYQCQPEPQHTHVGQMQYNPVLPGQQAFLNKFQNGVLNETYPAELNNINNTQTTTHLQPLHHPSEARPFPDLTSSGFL
CCAAT/enhancer-binding protein beta (Homo sapiens), sequence (P17676 whole entry, looked up, the tested form may be a part): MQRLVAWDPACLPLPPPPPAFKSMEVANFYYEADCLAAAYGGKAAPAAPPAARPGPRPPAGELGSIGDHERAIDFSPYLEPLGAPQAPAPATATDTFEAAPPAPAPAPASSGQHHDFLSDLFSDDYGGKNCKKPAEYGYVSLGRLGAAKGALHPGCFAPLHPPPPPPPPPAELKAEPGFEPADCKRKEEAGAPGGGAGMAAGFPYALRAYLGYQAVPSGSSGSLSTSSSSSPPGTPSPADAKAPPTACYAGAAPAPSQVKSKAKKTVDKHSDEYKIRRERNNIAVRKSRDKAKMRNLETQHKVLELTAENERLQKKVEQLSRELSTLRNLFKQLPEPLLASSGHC
Retinoic acid receptor alpha (Homo sapiens), sequence (P10276 whole entry, looked up): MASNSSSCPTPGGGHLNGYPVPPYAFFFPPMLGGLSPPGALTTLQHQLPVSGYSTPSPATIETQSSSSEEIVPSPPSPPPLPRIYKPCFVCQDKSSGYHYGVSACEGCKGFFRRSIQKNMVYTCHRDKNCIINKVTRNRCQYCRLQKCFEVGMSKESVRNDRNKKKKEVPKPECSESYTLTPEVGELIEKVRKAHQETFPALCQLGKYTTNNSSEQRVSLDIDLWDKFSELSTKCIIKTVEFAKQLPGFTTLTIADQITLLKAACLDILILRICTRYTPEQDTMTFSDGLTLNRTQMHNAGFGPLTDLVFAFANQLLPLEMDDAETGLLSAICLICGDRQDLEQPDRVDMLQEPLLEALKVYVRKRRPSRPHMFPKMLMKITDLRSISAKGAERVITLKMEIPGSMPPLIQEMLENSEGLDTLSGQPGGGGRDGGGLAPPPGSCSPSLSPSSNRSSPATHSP
Transcription factor E2F1 (Homo sapiens), sequence (Q01094 whole entry, looked up): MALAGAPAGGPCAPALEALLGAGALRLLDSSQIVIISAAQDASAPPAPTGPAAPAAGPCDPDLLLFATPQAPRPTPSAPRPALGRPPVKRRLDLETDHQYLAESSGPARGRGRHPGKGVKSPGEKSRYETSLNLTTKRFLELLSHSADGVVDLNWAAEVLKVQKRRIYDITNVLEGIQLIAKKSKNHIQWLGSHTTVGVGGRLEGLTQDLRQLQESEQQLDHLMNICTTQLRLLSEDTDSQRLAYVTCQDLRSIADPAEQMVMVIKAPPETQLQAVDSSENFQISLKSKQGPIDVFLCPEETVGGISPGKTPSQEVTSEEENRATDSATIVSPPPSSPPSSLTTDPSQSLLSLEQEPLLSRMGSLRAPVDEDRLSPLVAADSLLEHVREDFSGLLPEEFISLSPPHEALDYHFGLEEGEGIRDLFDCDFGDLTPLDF

CCCCCCCCN(C)CCCCCCCC
not listed: [19]
inactive: all other assays above

CN(C)C(=O)C1(N2CCCCC2)CCN(CC[C@@]2(c3ccc(Cl)c(Cl)c3)CN(C(=O)c3ccccc3)CCO2)CC1
active: [1] 6.87 µM | [3] 19.6 µM | [6] 20.2 µM | [8] 6.79 µM | [14] 0.463 µM
not listed: [12] | [19]
inactive: all other assays above

CC(C)(C)c1csc(-c2cc3cc(OCc4ccccc4CC(=O)O)ccc3o2)n1
active: [9] 54.3 µM | [11] 33.4 µM | [12] 4.56 µM | [14] 33.4 µM | [16] 57.6 µM
inactive: all other assays above

COCC(C)OCC(C)OCC(C)O (configuration not stated)
inactive: all assays above

O=C(Nc1ccc(Cl)cc1)Nc1ccc(Cl)c(Cl)c1
active: [1] 5.5 µM | [2] 6.77 µM | [3] 4.63 µM | [4] 7.87 µM | [6] 5.61 µM | [9] 4.04 µM | [12] 10.5 µM | [14] 10.5 µM | [16] 5.32 µM
not listed: [19]
inactive: all other assays above

NCc1cccc(C2CCN(C(=O)c3ccc(C#Cc4ccccc4F)o3)CC2)c1
active: [19] 98.3 µM | [1] 17.2 µM | [3] 18.6 µM | [4] 14.3 µM | [6] 11.4 µM | [8] 107 µM | [9] 11 µM | [10] 11 µM | [11] 11 µM | [14] 11 µM
inactive: [2] | [5] | [7] | [12] | [13] | [15] | [16] | [17] | [18]

O=C(O)Cn1c(=O)n(Cc2ccc(Br)cc2F)c(=O)c2ccc(Cl)cc21
not listed: [19]
inactive: all other assays above

OCCO
not listed: [12] | [19]
inactive: all other assays above

Cc1occc1C(=O)Nc1ccc(C(=O)N2CCC(F)(F)/C(=C\C(=O)N3CCC(N4CCCCC4)CC3)c3ccccc32)cc1
active: [1] 20.7 µM | [6] 29 µM | [12] 50.3 µM | [13] 12.3 µM | [16] 13.2 µM
not listed: [19]
inactive: all other assays above

CC(=O)N1CCN(c2ccc(OC[C@H]3CO[C@](Cn4ccnc4)(c4ccc(Cl)cc4Cl)O3)cc2)CC1
active: [1] 75.9 µM | [5] 74.9 µM | [6] 14.5 µM | [9] 20.7 µM | [11] 44.4 µM | [13] 0.412 µM | [14] 43.5 µM | [16] 28.6 µM
not listed: [12] | [19]
inactive: all other assays above

CC1(C)NC(=O)N(c2ccc([N+](=O)[O-])c(C(F)(F)F)c2)C1=O
inactive: [19] | [1] | [2] | [3] | [4] | [5] | [6] | [7] | [8] | [9] | [10] | [11] | [12] | [13] | [14] | [15] | [16] | [17] | [18]
active: [9] 0.00911 µM | [14] 39.2 µM | [17] 0.083 µM

Cc1cn([C@H]2C[C@H](N=[N+]=[N-])[C@@H](CO)O2)c(=O)[nH]c1=O
active: [11] 27.4 µM
not listed: [12]
inactive: all other assays above

Cc1ccc(C(C)C)cc1
not listed: [12] | [19]
inactive: all other assays above
